Screening data from PubChem BioAssay.
USP30 inh = inhibitors of human USP30 deubiquitinase | AID 1645860, 2021 | inhibition, % at 25 µM | Ubiquitin carboxyl-terminal hydrolase 30 (Homo sapiens), Q70CQ3 | actives 5.3% (n = 47,000) | purified USP30, Ub-rhodamine cleavage fluorescence
USP28 inh = inhibitors of human USP28 deubiquitinase; Ubiquitin carboxyl-terminal hydrolase 28 (Homo sapiens), Q96RU2; purified USP28, Ub-rhodamine cleavage fluorescence, 30 min; inhibition, % at 25 µM; actives 3% (n = 47,000)
Target sequence (Q96RU2 whole entry, looked up): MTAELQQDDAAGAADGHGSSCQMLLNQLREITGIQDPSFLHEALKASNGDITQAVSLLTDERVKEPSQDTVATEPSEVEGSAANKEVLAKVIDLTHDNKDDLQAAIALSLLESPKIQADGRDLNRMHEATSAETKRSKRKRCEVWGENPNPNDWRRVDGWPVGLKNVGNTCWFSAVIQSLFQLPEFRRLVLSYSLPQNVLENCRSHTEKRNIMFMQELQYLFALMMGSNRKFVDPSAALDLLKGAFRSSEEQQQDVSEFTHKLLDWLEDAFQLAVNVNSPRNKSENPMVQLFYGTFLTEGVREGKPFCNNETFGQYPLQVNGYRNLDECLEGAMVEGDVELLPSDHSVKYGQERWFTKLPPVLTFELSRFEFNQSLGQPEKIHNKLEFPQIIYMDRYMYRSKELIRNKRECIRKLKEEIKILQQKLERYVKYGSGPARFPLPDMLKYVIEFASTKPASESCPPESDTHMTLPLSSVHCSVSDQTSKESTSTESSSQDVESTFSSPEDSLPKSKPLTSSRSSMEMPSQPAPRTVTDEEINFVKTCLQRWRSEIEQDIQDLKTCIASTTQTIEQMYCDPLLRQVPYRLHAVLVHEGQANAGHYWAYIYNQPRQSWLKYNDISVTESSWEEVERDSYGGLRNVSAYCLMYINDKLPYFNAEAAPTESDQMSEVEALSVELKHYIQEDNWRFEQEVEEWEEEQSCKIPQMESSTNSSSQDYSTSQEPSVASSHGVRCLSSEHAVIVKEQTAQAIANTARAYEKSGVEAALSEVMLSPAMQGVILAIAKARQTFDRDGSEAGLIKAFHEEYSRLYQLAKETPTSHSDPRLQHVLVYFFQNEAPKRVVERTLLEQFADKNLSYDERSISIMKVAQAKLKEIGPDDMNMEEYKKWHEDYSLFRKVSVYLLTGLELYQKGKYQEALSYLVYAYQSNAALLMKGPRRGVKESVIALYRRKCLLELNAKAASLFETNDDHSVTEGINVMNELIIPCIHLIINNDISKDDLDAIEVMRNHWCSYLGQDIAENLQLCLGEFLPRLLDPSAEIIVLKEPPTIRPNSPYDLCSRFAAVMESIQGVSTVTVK
USP17 inh = inhibitors of human USP17 deubiquitinase | Ubiquitin carboxyl-terminal hydrolase 17-like protein 5 (Homo sapiens), A8MUK1 | purified USP17, Ub-rhodamine cleavage fluorescence, 3 h | inhibition, % at 50 µM | actives 6.5% (n = 47,000)
Numbers stand for hits; - = inactive; . = not tested or not shown. Most compounds without a hit are left out; they make up all but 11% or so of the library. No stated cut-off is given here; in the data, active means inhibition above about 30%; inactive means the rest.

SMILES	USP30 inh	USP28 inh	USP17 inh
O=C(CCCn1c(SCC(=O)Nc2cccc(C(F)(F)F)c2)nc2ccccc2c1=O)NCCc1ccccc1	35.4	-	-
Cc1ccc(N2C(=O)c3ccccc3C2Nc2ccc(F)cc2)nc1 (stereo not drawn)	-	-	-
CNC(=O)[C@@H]1C[C@@H]2CN(C(=O)CN3CCOCC3)CCN2[C@@]12C(=O)Nc1ccccc12	-	-	-
COc1cc2nc(CN3CCN(c4ccccc4F)CC3)[nH]c(=O)c2cc1OC	-	-	-
O=[N+]([O-])c1cccc(S(=O)(=O)N2CCCC2c2ccco2)c1 (stereo not drawn)	-	-	-
CC(C)n1ccc(-c2cc(C(=O)NCCc3ccccn3)c3ccccn23)n1	-	-	-
COc1cccc(OCC(=O)Nc2ccc3c(c2)CCC(=O)N3Cc2ccccc2)c1	-	35	-
CCc1ccc(NC(=O)c2nnn(-c3ccc(C)cc3)c2C)cc1	-	-	-
CC(=O)c1cccc(NC(=O)c2cc(-c3cccnc3)n[nH]2)c1	86	91	78
Cc1ccc(S(=O)(=O)c2cnc3ccccc3c2NCc2ccccc2)cc1	-	-	-
Cc1ccc(C)c2[nH]c(=O)c(CN(CC3CCCO3)S(=O)(=O)c3ccccc3Cl)cc12 (stereo not drawn)	33.0	-	-
O=C1CC(c2ccccc2)Cc2nc(NCc3ccco3)ncc21 (stereo not drawn)	-	-	-
Cc1ccc(NCc2cc3c(-c4cccc(F)c4)nn(-c4ccccc4)c3[nH]c2=O)cc1C	-	-	-
O=C(NCc1ccc2c(c1)OCO2)c1nn(C23CC4CC(CC(C4)C2)C3)cc1[N+](=O)[O-]	62	-	-
CCc1nnc(NC(=O)CN(Cc2ccccc2)S(=O)(=O)c2ccc(Cl)cc2)s1	55	-	63
CCOC(=O)c1cc(-c2ccccc2)sc1NC(=O)c1cccc(Cl)c1	-	-	-
O=C(CSc1nnc(-c2sccc2-n2cccc2)o1)c1ccc(Cl)cc1	-	-	33
CS(=O)(=O)c1ccc2nc(N(Cc3cccnc3)C(=O)c3cccc(Oc4ccccc4)c3)sc2c1	-	-	-
Cc1[nH]ncc1C(=O)N1CCCC(c2cccc(-n3ccnc3C)n2)C1 (stereo not drawn)	-	-	40.1
O=C(NCc1ccco1)c1nn(C23CC4CC(CC(C4)C2)C3)cc1[N+](=O)[O-]	-	-	-
Cc1cc(O)c(Oc2cc(C)cc(O)c2O)c(O)c1	31	47	47
C[C@@H]1C(=O)N2CCN(S(=O)(=O)c3cccc(C(F)(F)F)c3)C[C@H]2C(=O)N1C	-	-	-
COc1cc(C(=O)Nc2ccc3c(c2)OCCO3)ccc1OCC(=O)Nc1ccc(F)cc1	-	-	36
CCOCCCn1c(SCC(=O)Nc2ccccc2C(F)(F)F)nc2ccccc2c1=O	55.4	-	44.1
Cc1ccc(NC(=O)c2nnn(-c3cccc(Cl)c3)c2C)cc1C	-	-	-
SMILES	USP30 inh	USP28 inh	USP17 inh
CC1CC(=O)N(Cc2ccc(F)cc2)c2ccccc2S1(=O)=O (stereo not drawn)	-	-	-
Cc1cc(C)cc(NC(=O)Cn2c(=O)n(Cc3ccncc3)c(=O)c3ncccc32)c1	-	-	-
OCc1nc2ccccc2n1CC(O)COc1ccc(OCc2ccccc2)cc1 (stereo not drawn)	-	-	-
CC(=O)Nc1nc2c(s1)CCc1ccccc1-2	-	39	-
O=S1(=O)CCN(Cc2cccnc2)c2c(Oc3ccccc3F)nc(F)c(Cl)c21	-	-	-
COCCCn1c(C(=O)Nc2ccccc2OC)cc2c(=O)n3ccccc3nc21	35	-	77
O=C(CSc1nnc(CNC(=O)c2cccs2)o1)c1ccccc1	-	-	-
CN(C)c1ncnc2c1ncn2[C@@H]1CC[C@@H](NC(=O)c2ccccc2)[C@H](O)[C@H]1O	-	-	-
COc1ccc(-c2csc3ncnc(N4CCc5ccccc5C4)c23)cc1	-	-	-
Cc1ccc(NCc2cc3c(C(C)(C)C)nn(-c4ccc(Cl)cc4)c3[nH]c2=O)cc1	-	-	62.5
CN1C(=O)COc2ccccc2CCCC[C@@H]2[C@H]1CCCN2S(=O)(=O)N1CCOCC1	30.6	-	-
CC1(c2cccc(Br)c2)NC(=O)N(CC(=O)Nc2cc([N+](=O)[O-])ccc2F)C1=O (stereo not drawn)	-	-	-
Cc1cccc(-c2cc(C(=O)Nc3ccccc3F)[nH]n2)c1O	58	36	90
COc1ccc(NC2c3ccccc3C(=O)N2c2ccccn2)cc1 (stereo not drawn)	-	-	57.4
O=S(=O)(c1ccc(Cl)cc1)N(Cc1ccccc1)Cc1nnnn1-c1ccccc1	30	-	-
CCn1c(=O)c2sccc2n2c(CCC(=O)NC3CCCC3)nnc12	-	-	-
Cc1nc(-c2cccc(NC(=O)c3ccc4c(c3)OCO4)c2)no1	-	-	-
COc1cccc(NC(=O)C2=CCN(Cc3ccccc3F)CC2)c1	-	-	-
COc1cccc(-c2cc(=O)[nH]c(Nc3nc(C)c4ccccc4n3)n2)c1	58	-	-
O=C1CCSc2ccc(Cl)cc2N1Cc1cccc(F)c1	34	37	-
COc1ccc(NC(=O)N2CCCC2c2c(C)noc2C)cc1OC (stereo not drawn)	-	-	-
COc1ccc(NC(=O)CCC(=O)N(c2ccccc2)c2ccccc2)c(OC)c1	-	-	-
CC(=O)c1cccc(NC(=O)c2cnn(-c3ccc(C)cc3C)c2C2CCNCC2)c1	-	-	-
CN(Cc1ccc(Cl)cc1)Cc1cc(=O)c2cccc(F)c2[nH]1	-	-	-
Cc1ccc(CNC(=O)C2CCN(C(=O)c3cc(-c4ccncc4)n[nH]3)CC2)o1	.	.	-
SMILES	USP30 inh	USP28 inh	USP17 inh
CCOC(=O)N1CCN(C(=O)[C@H](C)NC(=O)c2cc3c(OC)c(OC)ccc3[nH]2)CC1	-	-	-
Cc1cc2nc(Nc3ncc4c(n3)CCCC4=O)nc(C)c2cc1C	-	-	-
CC(C)NC(=O)Cn1cnc2cc3c(cc21)OCCCO3	-	-	-
Cc1ccc(-c2csc3ncnc(OCc4ccc(C#N)cc4)c23)cc1	-	-	-
Cc1ccn2cc(C(=O)N3CCCC(c4cc(-c5ccccc5)cc(C)n4)C3)nc2c1 (stereo not drawn)	-	-	-
CC(=O)Nc1c(-c2ccc(C)cc2)c(C)nn1-c1ccc(C(=O)Nc2cccc(C#N)c2)cc1	-	-	49
O=C(Cc1cccc(F)c1)N1CCC([C@@H]2C[C@H](C(F)F)n3ncnc3N2)CC1	-	-	-
CCOc1ccc(-c2cn3c4c(=O)n(C)c(=O)n(C)c4nc3n2-c2ccccc2F)cc1Cl	-	-	-
N#Cc1cc([N+](=O)[O-])ccc1N1CCN(c2ccc(O)cc2)CC1	35	-	32
COc1ccccc1N1CCN(C(=O)CCCn2c(=O)[nH]c3ccc(Br)cc3c2=O)CC1	-	-	-
COc1cc(C(=O)Nc2cccc(S(=O)(=O)N(C)c3ccccc3)c2)ccc1OCC(=O)N1CCOCC1	-	-	-
Cc1nc2cc(C(=O)NCc3ccccc3O)ccc2n1C	.	.	-
CCC(=O)N1Cc2ccccc2CC2(CCN(Cc3ccccc3)C2)C1 (stereo not drawn)	-	-	-
